This passage reports growth results from PubChem BioAssay (NCI).

The panel holds about 83,000 compounds, 20% with a hit somewhere; the sample as a whole holds those more often.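 How to read the values: 0–100, growth inhibition (40 = 60% inhibited); 0, no net growth; -100 to 0, cell death (-40 = 40% of starting cells died; -100 = all dead).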 Values without a mark were called inactive. Active and inactive are the calls of the source. Rule for the calls: active = growth percent below 10; inactive = the rest.

Test systems include HCT-15 colon; HT29 colon; SNB-75 CNS; SNB-19 CNS; U251 CNS; PC-3 prostate; SK-MEL-5 melanoma; UACC-62 melanoma; LOX IMVI melanoma; SK-MEL-28 melanoma; SK-MEL-2 melanoma; EKVX NSCLC; SN12C renal; UO-31 renal; TK-10 renal; ACHN renal; CAKI-1 renal; A498 renal; CCRF-CEM leukemia; MOLT-4 leukemia.
Experiment in all cases: NCI-60 one-dose screen, 48 h (100 = growth as untreated, 0 = no growth, -100 = all killed)
Holding throughout (conditions): 10 µM unless noted

With `CNC(=O)c1cc(-c2ccc(NC(=S)Nc3cccc(C(F)(F)F)c3)cc2)nc2cccnc12`, the growth was 98.2% in the assay with HCT-15 colon; 99.7% with HT29 colon; 91.2% in the assay on SNB-75 CNS; 94.7% in the assay with SNB-19 CNS; 95.3% in the assay with U251 CNS; 96.1% in the assay with PC-3 prostate. Also, the growth with SK-MEL-5 melanoma was 96.2%; with UACC-62 melanoma it was 89.9%; in the assay with LOX IMVI melanoma, 95.3%; in the assay on SK-MEL-28 melanoma, 99.9%; in the assay with SK-MEL-2 melanoma, 103%; with EKVX NSCLC, 98.1%. The growth is 97.3% in the assay with SN12C renal; 81.8% with UO-31 renal; 102% in the assay on TK-10 renal; 94.8% with ACHN renal; 91.3% in the assay with CAKI-1 renal; 88.8% in the assay on A498 renal. Also, the figures for the growth in the assay with CCRF-CEM leukemia and in the assay on MOLT-4 leukemia were 88% and 117%, respectively.

Take `CN1CCN(CC#CCn2c3c(c4ccccc42)C[C@]2(C)[C@H]4CC=C5[C@@H]6CC(C)(C)CC[C@]6(C(=O)N6CCOCC6)CC[C@@]5(C)[C@]4(C)CC[C@H]2C3(C)C)CC1`: the growth in the assay on HCT-15 colon was 28.4%; in the assay with HT29 colon it was 12.3%; in the assay with SNB-75 CNS, 88.9%; in the assay with SNB-19 CNS, 83%; with U251 CNS, 43.4%; with PC-3 prostate it was 56.7%. Moreover, the growth with SK-MEL-5 melanoma is 95.7%; in the assay on UACC-62 melanoma it was 103%; with LOX IMVI melanoma, -46.1% (active); with SK-MEL-28 melanoma, 92.1%; with SK-MEL-2 melanoma, 119%; in the assay on EKVX NSCLC, 75.2%. For the same molecule, the growth in the assay with SN12C renal was 81.1%; in the assay with UO-31 renal, 56.5%; in the assay with TK-10 renal, 135%; in the assay on ACHN renal, 93%; in the assay with CAKI-1 renal, 64.5%; in the assay on A498 renal, 92.4%. The growth in the assay on CCRF-CEM leukemia is 35%; in the assay on MOLT-4 leukemia, 33.9%.

For `COc1ccc(-c2cc(-c3ccc(N(C)C)cc3)n3c(n2)nc2ccccc23)cc1`, the growth with HCT-15 colon was 50.7%; with HT29 colon, 54.1%; in the assay on SNB-75 CNS, 95.2%; with SNB-19 CNS it was 67.2%; with U251 CNS it was 40.5%; with PC-3 prostate it was 28.1%. The growth with SK-MEL-5 melanoma was 3.05% (active); in the assay on UACC-62 melanoma, 48.2%; in the assay with LOX IMVI melanoma it was 66.3%; in the assay on SK-MEL-28 melanoma it was 77%; in the assay with SK-MEL-2 melanoma it was -3.8% (active); in the assay on EKVX NSCLC, 56.5%. Also, the growth in the assay on SN12C renal is 64.7%; in the assay on UO-31 renal, 35.2%; in the assay with TK-10 renal it was 40.9%; in the assay with ACHN renal, 63.7%; in the assay with CAKI-1 renal, 61.2%; in the assay on A498 renal it was 51.8%. For the same molecule, the growth is 24% in the assay on CCRF-CEM leukemia and 13.8% in the assay on MOLT-4 leukemia.

In the case of `C1=CC(c2nn3c(-c4ccccc4)nnc3s2)=Cc2ccccc2O1`, the growth with HCT-15 colon is 23.5%; in the assay with HT29 colon, 82.1%; in the assay with SNB-75 CNS, 78.3%; with SNB-19 CNS, 74.9%; in the assay with U251 CNS, 84.9%; in the assay with PC-3 prostate it was 80.5%. In addition, the growth in the assay with SK-MEL-5 melanoma is 95.6%; in the assay with UACC-62 melanoma it was 74%; with LOX IMVI melanoma, -24.4% (active); in the assay on SK-MEL-28 melanoma, 30.6%; with SK-MEL-2 melanoma, 74.7%; in the assay on EKVX NSCLC, 88.5%. For the same molecule, the growth with SN12C renal is 78.9%; in the assay with UO-31 renal it was 53.4%; in the assay with TK-10 renal, 116%; in the assay with ACHN renal, 76.7%; in the assay with CAKI-1 renal, 47.6%; in the assay with A498 renal it was 67.5%. Also, the growth is 27.9% in the assay with CCRF-CEM leukemia and 39.2% in the assay with MOLT-4 leukemia.

Regarding `COc1cc(C(=O)c2cc(C(C)=O)c3c(C)cccn23)cc(OC)c1OC`, the growth was 88.6% in the assay on HCT-15 colon; 103% in the assay on HT29 colon; 64.6% in the assay on SNB-75 CNS; 78.7% in the assay with SNB-19 CNS; 96.7% in the assay on U251 CNS; 90.2% in the assay with PC-3 prostate. The growth in the assay on SK-MEL-5 melanoma was 97.1%; in the assay with UACC-62 melanoma, 70.5%; in the assay on LOX IMVI melanoma it was 96.7%; in the assay with SK-MEL-28 melanoma, 103%; with SK-MEL-2 melanoma, 98.9%; with EKVX NSCLC, 99%. In addition, the growth in the assay with SN12C renal was 80.9%; in the assay with UO-31 renal, 75.6%; in the assay with TK-10 renal, 108%; in the assay with ACHN renal, 97.9%; in the assay with CAKI-1 renal, 84.5%; with A498 renal, -10.4% (active). In addition, the figures for the growth in the assay with CCRF-CEM leukemia and in the assay on MOLT-4 leukemia were 96.1% and 92.5%, respectively.

For `COC(=O)c1ccc(NC2=C(Cl)C(=O)c3nc(C)ccc3C2=O)cc1`, the growth in the assay with HCT-15 colon was 22.7%; in the assay with HT29 colon, 90.5%; in the assay on SNB-75 CNS, 106%; in the assay with SNB-19 CNS, 61.9%; with U251 CNS it was 46.9%; in the assay on PC-3 prostate it was 57.3%. The growth is 68.4% with SK-MEL-5 melanoma; 68.5% in the assay with UACC-62 melanoma; 45.1% in the assay on LOX IMVI melanoma; 75.4% in the assay on SK-MEL-28 melanoma; 88.3% in the assay on SK-MEL-2 melanoma; 76.6% in the assay with EKVX NSCLC. Moreover, the growth with SN12C renal is 77%; with UO-31 renal, 61.7%; with TK-10 renal it was 152%; in the assay on ACHN renal it was 35.1%; in the assay on CAKI-1 renal, 80.2%; with A498 renal, 77.9%. In addition, the growth is 16.1% with CCRF-CEM leukemia and 19.8% with MOLT-4 leukemia.

Consider `COC(=O)c1cccc(NC2=CC(=O)C(C)=C(C)C2=O)c1`, for which the growth in the assay on HCT-15 colon was 93.8%; with HT29 colon, 110%; with SNB-75 CNS, 93.4%; with SNB-19 CNS, 96.2%; in the assay on U251 CNS it was 94.7%; in the assay with PC-3 prostate it was 79.7%. The growth with SK-MEL-5 melanoma was 96.3%; in the assay on UACC-62 melanoma, 96.2%; in the assay on LOX IMVI melanoma, 61%; in the assay on SK-MEL-28 melanoma it was 111%; with SK-MEL-2 melanoma, 101%; in the assay with EKVX NSCLC it was 100%. Besides, the growth was 93.3% with SN12C renal; 94.5% in the assay on UO-31 renal; 133% with TK-10 renal; 100% in the assay with ACHN renal; 86.5% in the assay on CAKI-1 renal; 78.7% in the assay on A498 renal. Also, the figures for the growth with CCRF-CEM leukemia and in the assay on MOLT-4 leukemia were 52.8% and 40%, respectively.
